Screening data as filed in PubChem BioAssay.
Dicer inh: inhibitors of Dicer pre-microRNA processing, primary screen, biochemical, cat-ELCCA, chemiluminescence. z-score at 25 µM. 6% of 47,000 active. Endoribonuclease Dicer (Homo sapiens), Q9UPY3. AID 1347074, 2019. cat-ELCCA pre-miR-21 Dicer processing; stronger effect = higher value; in the data active means z-score above about 3, passing the limit was not always enough;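 further: higher signal means more uncleaved substrate so more Dicer inhibition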
Of the large screens only hits and unclear results are named; the others gave an inactive call. This is one part of a sample in which hits are shown more often than they occur.

Cc1cccc(NC(C(=O)O)c2ccccc2)c1 (centres undefined)	Dicer inh 5.4
CC(C)C(=O)Nc1cscc1S(=O)(=O)c1ccc(Cl)cc1	none
N/C(CC(=O)Nc1cc(Cl)cc(Cl)c1)=N\O	none
COc1ccc(C2C3CCc4ccccc4C3=NN2c2ccccc2)cc1 (centres undefined)	none
CC1=C(C(=O)Nc2ccc(Br)cn2)C(c2ccc3c(c2)OCO3)C2=C(CCCC2=O)N1 (centres undefined)	none
COCCOC(=O)c1c(C)oc2cc(Br)c(OC/C=C/c3ccccc3)cc12	none
COC(=O)c1sccc1N/N=C(\C)c1ccc(NC(=O)C(Cl)Cl)cc1	none
COC(=O)C1=C(C)N=c2s/c(=C/c3ccc(Cl)cc3)c(=O)n2C1c1ccc(OC)cc1 (centres undefined)	Dicer inh 4.6
Clc1ccccc1CN1CCN(Cc2cccnc2)CC1	none
Nc1nonc1-c1nc2ccccc2n1CC(=O)Nc1ccc(F)cc1	none
Cc1ccc(C(=O)O)cc1-n1c(C)ccc1C	none
CCC12CN3CC(CC)(CN(C1)C3c1cccc(C)c1)C2=O (centres undefined)	none
N#Cc1nc(COc2cccc(Cl)c2)oc1NCc1cccnc1	Dicer inh 3.8
CCOC(=O)c1c(N)oc2c(-c3ccc(CC)cc3)c3c(C(=O)OCC)c(N)oc3cc12	none
Cn1c2c(c(=O)n(C)c1=O)CN(CCCn1ccnc1)CN2	none
COc1ccc2c(c1)CCc1sc(NC(=O)c3cc(C)on3)nc1-2	none
Cc1cc(NC(=O)Nc2ccc(Oc3ncnc4cc(Cl)ccc34)nc2)c(C(F)(F)F)o1	none
COc1ccc(C(O)c2nccn2C)cc1OC (centres undefined)	Dicer inh 3.5
Nc1nc(SCc2ccc(Cl)cc2)n[nH]1	none
Cc1ccc(NC(=S)NC(C)(C)C)cc1F	Dicer inh 3
COC(=O)c1scc(S(C)(=O)=O)c1N=CN(C)C	none
c1ccc2c(c1)nc(NCc1ccncc1)n2CCN1CCCCC1	none
O=C(CSc1ncn[nH]1)Nc1ccc(F)cc1	none
Cc1nc(SCC2CC2)[nH]c(=O)c1Cc1ccc(Cl)c(Cl)c1	none
CCOC(=O)c1c[nH]c2c(C)ccc(C)c2c1=O	none
CSc1ccc([N+](=O)[O-])cc1C(=O)/C=C/N(C)C	Dicer inh 6.2
CCOC(=O)C(O)(NC(=O)c1ccccc1C)C(F)(F)F (centres undefined)	none
COc1ccc(C2CC(C(F)(F)F)n3nc(C(N)=O)cc3N2)cc1OC (centres undefined)	none
CCOc1ccc(C2/C(=C(\O)c3ccc(OC)cc3)C(=O)C(=O)N2Cc2cccnc2)cc1OC (centres undefined)	none
O=C(Oc1ccc(Cl)cc1)c1cccs1	none
O=C(Nc1ccc2n[nH]nc2c1)c1sc2ccccc2c1Cl	none
O=C(CSc1nnc(-c2ccncc2)n1-c1ccccc1)c1ccccc1	none
CC(CCC(=O)NCC(=O)O)C1CCC2C3C(O)CC4CC(O)CCC4(C)C3CC(O)C12C (centres undefined)	none
COc1ccc(N=C2C(=O)Nc3ccc(Br)cc32)cc1	none
O=C(CC1(O)C(=O)Nc2ccccc21)CC1(O)C(=O)Nc2ccccc21 (centres undefined)	none
c1ccc(-c2nc3c4c5c(sc4ncn3n2)CCCC5)nc1	none
NNC(=O)c1cc2ncc(C(F)(F)F)cc2s1	none
Nc1nonc1C(=O)NCCNCc1cccs1	none
Cc1ccc2onc(OC(=O)NC(C)C)c2c1	none
Cc1ccc(C2C(C(=O)c3cccs3)=C(O)C(=O)N2CCCn2ccnc2)cc1 (centres undefined)	Dicer inh 3.3
COc1ccc(OCc2nnc(NC(=O)Nc3ccccc3F)s2)cc1	none
CC1CCc2c(sc(NC(=O)c3ccncc3)c2C(N)=O)C1 (centres undefined)	none
CC1=C(C(=O)OCC(C)C)C(c2ccc(N(C)C)cc2)C2=C(CC(c3ccccc3)CC2=O)N1 (centres undefined)	Dicer inh 3.6
COC(=O)C1=C(C)NC2=C(C(=O)CC(c3ccccc3)C2)C1c1ccccc1Cl (centres undefined)	none
COc1ccc(-c2c(N)n[nH]c2C)cc1OC	Dicer inh 4.9
CC(=O)c1cc2cc([N+](=O)[O-])ccc2o1	none
Cc1noc(-c2ccccc2)c1NC(=O)N1CCN(C(c2ccccc2)c2ccccc2)CC1	none
Oc1ccc(F)cc1-c1ccnc2cc(-c3ccc(Cl)cc3)nn12	Dicer inh 4
C=CC[n+]1ccc(/C=C2\Sc3ccccc3N2CC)cc1	none
COc1ccccc1OCC(=O)N(Cc1cccs1)C1CCS(=O)(=O)C1 (centres undefined)	none
COc1cccc(C2C(C(=O)OCC3CCCO3)=C(C)NC3=C2C(=O)CC(C)(C)C3)c1OC (centres undefined)	Dicer inh 5.4
O=C(O)CCC(=O)N1CCCc2ccccc21	none
